What was measured:
Assay in all cases: fluorescence anisotropy competition titration; 25 mM sodium phosphate (purification buffer pH 7.2), 225 mM NaCl, 10% v/v glycerol, 5 mM DTT, 0.2 mg/mL BSA, 22 C; low values mean tight binding
Details in all cases: protein: recombinant; tags: N-terminal 6xHis-lipoyl-TEV tag, cleaved; chain copies: 4; dsDNA, one strand shown
Dmp53 = molecular target: T1, Dmp53 (Drosophila melanogaster, UniProt Q9N6D8 1-385)
T1 sequence: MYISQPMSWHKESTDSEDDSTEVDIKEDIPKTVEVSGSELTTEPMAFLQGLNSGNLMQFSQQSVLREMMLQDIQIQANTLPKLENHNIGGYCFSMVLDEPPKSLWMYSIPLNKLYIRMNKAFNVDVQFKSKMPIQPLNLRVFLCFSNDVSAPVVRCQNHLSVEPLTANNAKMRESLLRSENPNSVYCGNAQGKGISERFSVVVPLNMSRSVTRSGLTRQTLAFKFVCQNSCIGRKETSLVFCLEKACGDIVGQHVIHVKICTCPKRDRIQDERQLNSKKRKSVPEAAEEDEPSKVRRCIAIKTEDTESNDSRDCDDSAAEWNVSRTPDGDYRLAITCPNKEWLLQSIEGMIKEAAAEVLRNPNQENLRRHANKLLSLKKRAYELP

Drp53 = molecular target: T2, Drp53 (Danio rerio, UniProt P79734 1-373)
T2 sequence: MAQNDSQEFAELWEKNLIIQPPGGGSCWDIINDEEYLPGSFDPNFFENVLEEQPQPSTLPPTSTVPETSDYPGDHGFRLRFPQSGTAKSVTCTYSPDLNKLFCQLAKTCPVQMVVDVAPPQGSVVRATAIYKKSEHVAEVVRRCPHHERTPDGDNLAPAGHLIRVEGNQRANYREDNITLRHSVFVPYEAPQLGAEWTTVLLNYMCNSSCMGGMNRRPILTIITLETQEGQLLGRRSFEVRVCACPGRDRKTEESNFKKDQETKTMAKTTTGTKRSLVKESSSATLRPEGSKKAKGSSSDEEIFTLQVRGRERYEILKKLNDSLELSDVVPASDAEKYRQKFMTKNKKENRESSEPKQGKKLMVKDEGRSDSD

Hsp53 = Hsp53 (Homo sapiens, UniProt P04637 1-393)
Xlp53 = Xlp53 (Xenopus laevis, UniProt Q7T1D0 1-362)
ΔNp63α = molecular target: T3, ΔNp63α (Homo sapiens, UniProt Q9H3D4-2 1-586)
T3 sequence: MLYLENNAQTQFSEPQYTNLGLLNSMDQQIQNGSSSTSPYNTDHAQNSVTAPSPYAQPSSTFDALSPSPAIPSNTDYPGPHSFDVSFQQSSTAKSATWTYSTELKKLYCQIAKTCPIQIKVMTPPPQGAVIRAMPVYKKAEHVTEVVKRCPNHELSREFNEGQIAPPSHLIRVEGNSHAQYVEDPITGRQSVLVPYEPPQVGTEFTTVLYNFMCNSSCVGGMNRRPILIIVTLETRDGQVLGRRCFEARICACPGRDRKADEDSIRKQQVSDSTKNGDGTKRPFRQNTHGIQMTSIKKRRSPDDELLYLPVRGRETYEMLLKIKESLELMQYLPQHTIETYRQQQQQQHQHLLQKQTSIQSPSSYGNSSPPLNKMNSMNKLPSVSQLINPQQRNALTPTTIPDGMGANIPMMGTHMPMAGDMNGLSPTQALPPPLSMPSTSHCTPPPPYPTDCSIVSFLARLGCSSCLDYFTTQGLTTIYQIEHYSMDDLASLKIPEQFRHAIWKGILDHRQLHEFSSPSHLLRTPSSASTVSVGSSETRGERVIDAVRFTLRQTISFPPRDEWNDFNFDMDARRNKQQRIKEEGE

ΔNp63β = molecular target: T4, ΔNp63β (Homo sapiens, UniProt Q9H3D4-4 1-461)
T4 sequence: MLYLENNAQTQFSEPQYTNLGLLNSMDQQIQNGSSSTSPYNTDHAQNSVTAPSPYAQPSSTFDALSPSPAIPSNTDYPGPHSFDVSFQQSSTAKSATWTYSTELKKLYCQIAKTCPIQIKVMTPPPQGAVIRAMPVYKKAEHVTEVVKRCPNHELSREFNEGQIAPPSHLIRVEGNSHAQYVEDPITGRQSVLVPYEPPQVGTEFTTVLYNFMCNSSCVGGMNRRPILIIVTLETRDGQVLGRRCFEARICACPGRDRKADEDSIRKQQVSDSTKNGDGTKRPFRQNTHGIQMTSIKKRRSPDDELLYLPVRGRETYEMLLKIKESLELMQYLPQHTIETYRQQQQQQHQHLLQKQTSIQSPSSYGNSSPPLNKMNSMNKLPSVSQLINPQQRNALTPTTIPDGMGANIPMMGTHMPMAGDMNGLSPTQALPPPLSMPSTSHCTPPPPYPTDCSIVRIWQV

ΔNp63γ = molecular target: T5, ΔNp63γ (Homo sapiens, UniProt Q9H3D4-6 1-393)
T5 sequence: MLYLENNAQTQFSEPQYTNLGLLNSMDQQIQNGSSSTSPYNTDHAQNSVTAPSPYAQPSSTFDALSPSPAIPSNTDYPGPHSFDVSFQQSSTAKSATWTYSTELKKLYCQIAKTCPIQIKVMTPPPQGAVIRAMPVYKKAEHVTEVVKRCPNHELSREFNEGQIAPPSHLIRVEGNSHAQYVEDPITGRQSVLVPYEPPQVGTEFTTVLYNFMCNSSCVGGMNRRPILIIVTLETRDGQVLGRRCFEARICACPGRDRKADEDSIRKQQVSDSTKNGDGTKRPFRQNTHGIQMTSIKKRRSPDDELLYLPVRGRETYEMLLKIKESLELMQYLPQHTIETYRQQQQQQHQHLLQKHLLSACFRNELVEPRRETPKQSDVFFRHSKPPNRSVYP

ΔNp73β = molecular target: T6, ΔNp73β (Homo sapiens, UniProt O15350-9 1-450)
T6 sequence: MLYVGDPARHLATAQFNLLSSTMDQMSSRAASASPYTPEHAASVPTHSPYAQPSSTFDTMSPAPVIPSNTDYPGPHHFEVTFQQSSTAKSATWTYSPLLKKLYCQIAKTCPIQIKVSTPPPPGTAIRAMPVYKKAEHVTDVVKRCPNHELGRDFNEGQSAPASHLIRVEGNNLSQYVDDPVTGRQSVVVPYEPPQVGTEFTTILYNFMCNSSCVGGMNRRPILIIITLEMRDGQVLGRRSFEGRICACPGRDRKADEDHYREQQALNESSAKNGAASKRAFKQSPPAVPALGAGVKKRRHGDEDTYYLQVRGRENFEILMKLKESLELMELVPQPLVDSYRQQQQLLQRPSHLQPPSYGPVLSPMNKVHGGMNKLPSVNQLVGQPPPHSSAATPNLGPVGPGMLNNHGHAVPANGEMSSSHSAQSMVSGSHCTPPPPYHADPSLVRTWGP

Mmp53 = Mmp53 (Mus musculus, UniProt P02340 1-390)
p73CT = molecular target: T7, p73CT (Homo sapiens, UniProt O15350 104-383)
T7 sequence: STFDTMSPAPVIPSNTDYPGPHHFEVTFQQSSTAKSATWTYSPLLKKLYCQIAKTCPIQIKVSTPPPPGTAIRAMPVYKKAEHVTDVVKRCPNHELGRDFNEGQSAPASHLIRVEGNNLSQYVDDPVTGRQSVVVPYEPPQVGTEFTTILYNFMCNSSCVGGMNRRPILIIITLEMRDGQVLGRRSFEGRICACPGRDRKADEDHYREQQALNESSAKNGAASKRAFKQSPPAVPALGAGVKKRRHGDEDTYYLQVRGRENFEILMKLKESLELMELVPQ

Mmp53, sequence (P02340 whole entry): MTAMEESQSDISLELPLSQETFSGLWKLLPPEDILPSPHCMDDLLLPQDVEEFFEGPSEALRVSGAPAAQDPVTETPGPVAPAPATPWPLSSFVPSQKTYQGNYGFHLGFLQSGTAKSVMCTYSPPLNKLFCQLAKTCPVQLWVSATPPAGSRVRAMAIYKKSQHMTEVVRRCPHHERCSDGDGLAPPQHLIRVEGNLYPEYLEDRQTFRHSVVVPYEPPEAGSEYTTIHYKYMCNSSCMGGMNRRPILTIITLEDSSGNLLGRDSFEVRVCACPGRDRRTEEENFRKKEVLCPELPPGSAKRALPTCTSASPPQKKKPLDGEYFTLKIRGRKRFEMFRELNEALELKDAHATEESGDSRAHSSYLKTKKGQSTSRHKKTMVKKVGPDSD
Hsp53, sequence (P04637 whole entry): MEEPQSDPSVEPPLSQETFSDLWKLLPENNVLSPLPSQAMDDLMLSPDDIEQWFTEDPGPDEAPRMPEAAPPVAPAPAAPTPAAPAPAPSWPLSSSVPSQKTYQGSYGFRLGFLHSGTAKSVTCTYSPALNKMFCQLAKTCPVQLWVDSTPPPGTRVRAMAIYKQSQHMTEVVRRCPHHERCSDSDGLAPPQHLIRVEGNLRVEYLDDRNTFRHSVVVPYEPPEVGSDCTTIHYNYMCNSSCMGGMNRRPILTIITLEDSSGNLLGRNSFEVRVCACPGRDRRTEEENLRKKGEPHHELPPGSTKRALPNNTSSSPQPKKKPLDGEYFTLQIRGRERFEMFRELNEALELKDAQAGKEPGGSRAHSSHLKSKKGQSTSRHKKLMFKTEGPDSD
Xlp53, sequence (Q7T1D0 entry or part of it): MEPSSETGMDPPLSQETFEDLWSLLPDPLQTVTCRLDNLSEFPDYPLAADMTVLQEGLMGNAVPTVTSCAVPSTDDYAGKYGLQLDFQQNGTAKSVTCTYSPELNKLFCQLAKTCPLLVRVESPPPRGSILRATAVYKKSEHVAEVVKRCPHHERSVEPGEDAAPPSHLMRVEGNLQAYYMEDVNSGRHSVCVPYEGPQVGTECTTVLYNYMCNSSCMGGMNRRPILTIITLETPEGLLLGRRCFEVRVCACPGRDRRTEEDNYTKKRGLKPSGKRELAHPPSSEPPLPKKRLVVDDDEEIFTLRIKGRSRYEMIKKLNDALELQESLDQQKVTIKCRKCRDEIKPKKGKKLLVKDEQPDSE

Sequence | binding signal (Dmp53) [delta log10 Kd] | binding signal (Drp53) [delta log10 Kd] | binding signal (Hsp53) [delta log10 Kd] | binding signal (Xlp53) [delta log10 Kd] | binding signal (ΔNp63α) [delta log10 Kd] | binding signal (ΔNp63β) [delta log10 Kd] | binding signal (ΔNp63γ) [delta log10 Kd] | binding signal (ΔNp73β) [delta log10 Kd] | binding signal (Mmp53) [delta log10 Kd] | binding signal (p73CT) [delta log10 Kd]
CGCGGACAAGTCCGGACATGTCCCGC | 0.22 | 0.35 | 0.16 | 0.18 | 0.02 | 0.15 | 0.19 | 0.12 | 0.27 | 0.19
CGCGGTCATGTCCGGACATGTCCCGC | 0.36 | 0.48 | 0.42 | 0.35 | – | 0.53 | 0.49 | – | 0.29 | –
CGCGGATATGTCCGGACATGTCCCGC | 1.01 | 0.58 | 0.56 | 0.62 | 0.68 | 0.85 | 0.97 | 1.04 | 0.34 | 1.06
CGCGGACATTTCCGGACATGTCCCGC | 1.55 | 1.37 | 0.44 | 0.88 | 1.1 | 1.2 | 1.46 | 1.43 | 0.65 | 1.58
CGCGTACATGTCCGGACATGTCCCGC | 0.12 | 0.21 | 0.21 | 0.13 | 0.08 | 0.23 | 0.21 | 0.24 | 0.19 | 0.24
CGCTGACATGTCCGGACATGTCCCGC | 0.02 | 0.22 | 0.16 | 0.13 | 0.08 | 0.1 | 0.1 | 0.11 | 0.18 | 0.09
CGCGGACCTGTCCGGACATGTCCCGC | 0.54 | 0.77 | 0.45 | 0.48 | 0.3 | 0.57 | 0.58 | 0.64 | 0.4 | 0.56
